Here are results for 10 compounds from PubChem BioAssay.

Where “and” joins values, the source holds several entries; their conditions need not be identical. Equal values may be shown once. Results filed as inconclusive are left out. Calls of active or inactive are those of the source.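 The calls were made as follows, unless noted: active = thallium flux through the channel raised or lowered by more than 3 SD from vehicle-only wells, actives on both sides; inactive = the rest.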

The nature of assay [1]: GFP-Q80 aggregate reduction, neuronal-like cells, cell-based, NGF-treated PC12, GFPQ80 (AID 1614).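 Also: lower means fewer inclusions and 0 means no inclusions at all.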 The following applies: PC12 NGF-treated GFP-polyQ80 inclusion reduction.
The nature of assay [2]: signal quenchers or enhancers, Cy5 substrate/SSB – biochemical, NIH Clinical Collection, E. coli SSB, artefact control for HCV NS3 helicase inhibitor project (AID 743268; call rule not given here). The conditions noted are these: Cy5-oligo bound E. coli SSB, fluorescence interference.
The nature of assay [3]: viability loss in pontine glioma line – cell-based, SU-DIPG-XIII, MIPE4.0, CellTiter-Glo, qHTS, dose response (AID 1347061; cut-off not given, nearly all actives have AC50 up to about 37 µM;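 also: cells exposed to compound for 48 hours before readout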). The following applies: CellTiter-Glo ATP luminescence. For orientation: In ATP-based viability assays light output follows the ATP content of the culture.
Assay [4] is described as follows: viability loss in pontine glioma line – cell-based, JHH-DIPG-1, MIPE4.0, CellTiter-Glo, qHTS, dose response (AID 1347062; cut-off not given, nearly all actives have AC50 up to about 27 µM;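 as to AC50: cells exposed to compound for two days before readout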). The conditions noted are these: JHH-DIPG-1 viability, CellTiter-Glo ATP luminescence.
A short description of assay [5]: growth inhibition of DIPG cells – cell-based, MIPE4.0 library, CellTiter-Glo luminescence, qHTS (AID 1347066; cut-off not given, nearly all actives have AC50 up to about 30 µM;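 also: cells exposed to compound for 48 hours before readout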). The following applies: SU-DIPG-VI viability, CellTiter-Glo ATP luminescence.
Assay [6] is described as follows: growth inhibition, single agent or in combination, cell-based, chromothripsis tumors, cisplatin or BGB combos (AID 1671449; in the data active = inhibition above about 80%;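 also: cells exposed for 96 hours; 0% = vehicle DMSO and 100% = killing by high DMSO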). The following applies: LFS_MB_P medulloblastoma cells.
Assay [7] in a line: growth inhibition, single agent and combos, cell-based, chromothripsis tumors, cisplatin or BGB combos (AID 1671450; in the data active = inhibition above about 80%;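 also: cells exposed to compound for four days; 0% = vehicle DMSO and 100% = cell killing by high DMSO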). The following applies: HDN33 neuroblastoma cells, stronger effect = higher value.
The nature of assay [8]: growth inhibition, single agents and combos, LFS_MB_1R, cell-based, cisplatin or BGB combos, synergistic combos for chromothripsis tumors (AID 1671452; in the data active = inhibition above about 80%;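 also: cells exposed for 96 hours before readout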). The conditions noted are these: LFS_MB_1R medulloblastoma cells, stronger effect = higher value.
The nature of assay [9]: growth inhibition, single agents and combos, HTB85, cell-based, BGB or cisplatin IC20 combos, synergistic combos for chromothripsis tumors (AID 1671453; in the data active = inhibition above about 80%;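 also: cells exposed for 96 hours before readout; 0% = vehicle DMSO and 100% = high DMSO killing control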). The following applies: HTB85 osteosarcoma cells, drug combinations, stronger effect = higher value.
Assay [10] is described as follows: growth inhibition, MDA-MB-436, cell-based, BGB or cisplatin combos, synergistic combos for chromothripsis tumors (AID 1671458; call rule not given here;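 also: cells exposed for 96 hours; 0% = vehicle DMSO and 100% = killing by high DMSO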). The following applies: MDA-MB-436 breast carcinoma growth inhibition, drug combinations, stronger effect = higher value.
Assay [11] in a line: BT084 cell growth, single and combined drugs, ICGC_MB145, cisplatin and BGB IC40 combos (AID 1671461; in the data active = inhibition above about 80%;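 also: cells exposed to drugs for 96 hours; 0% = vehicle DMSO and 100% = high DMSO full killing control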). The following applies: BT084 medulloblastoma cells, drug combinations, stronger effect = higher value.
Assay [12] is described as follows: RCMB18 cell growth, single agent and combined, cisplatin and BGB IC40 combos (AID 1671462; in the data active = inhibition above about 80%;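 also: cells exposed to compound for four days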). The following applies: RCMB18 medulloblastoma cells, stronger effect = higher value.
Assay [13] can be described thus: CRL1545 cell growth, single agent and combined, cisplatin and BGB IC20 combos (AID 1671464; in the data active = inhibition above about 80%;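 also: cells exposed to compound for 96 hours before readout; 0% = vehicle DMSO and 100% = high DMSO killing control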). The conditions noted are these: CRL1545 osteosarcoma cells, stronger effect = higher value.
Another assay concerns F380Y/beta1. Description: BK channel mutant inhibitors and activators – cell-based, U2OS BacMam, thallium flux, beta subunits, selectivity assay, profiling panel (AID 1259406).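 Also: initial slope of Thallos dye fluorescence rise after thallium is added; log ratio against the mean of 0.3% DMSO vehicle wells on the same plate.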 The conditions noted are these: U2OS BacMam BK variants, at 30 µM.
The test system of the next assay is F380Y/beta4. The assay is described as above. The following applies: U2OS BacMam BK variants, at 30 µM.
For another assay, the system named is R275C/beta4. The assay is described as above. The following applies: U2OS BacMam BK variants, at 30 µM.
In the next assay the test system is R275C/Slo1WT/beta2. The assay is described as above. The conditions noted are these: U2OS BacMam BK variants, at 30 µM.
The test system of assay [14] is Aerobactin synthetase IucA (Klebsiella pneumoniae). Description: inhibition of K. pneumoniae IucA enzyme – biochemical, Tocris library, absorbance (AID 1345561; call rule not given here;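 also: 100% = enzyme without compound and 0% = no enzyme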). The following applies: purified IucA enzyme assay, absorbance (OD) read-out; stronger effect = lower value;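 tested at 8 µM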.
The nature of assay [15]: viability loss in pontine glioma line – cell-based, SU-DIPG-IV, MIPE4.0, CellTiter-Glo, qHTS, dose response (AID 1347063; cut-off not given, nearly all actives have AC50 up to about 30 µM;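 also: compound exposure lasted 48 hours before the viability readout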). The following applies: CellTiter-Glo ATP luminescence.
Assay [16] is described as follows: growth inhibition of DIPG cells – cell-based, MIPE5.0 library, qHTS (AID 1347068; cut-off not given, nearly all actives have IC50 up to about 30 µM). The conditions noted are these: SU-DIPG-XXV viability.
[17] abbreviates: measured here: combination with BGB IC40, at 0.05 µM.
[18] abbreviates: measured here: with BGB IC20 combination, at 0.5 µM.
Setting [19] is: measured here: with cisplatin IC20 combination, at 0.5 µM.
[20] abbreviates: measured here: combination with cisplatin, at 0.5 µM.

A word on the inhibition: it is the relative decrease from the control value, in per cent. In assay [1], `CCn1cc(C(=O)O)c(=O)c2ccc(C)nc21` came in with an inclusion score of 2. Moreover, the fluorescence ratio in assay [2] was 1.03 (inactive). Also, the compound was classed as inactive in assay [3], in [4] and in assay [5]. Further, the inhibition is -12.4% (inactive) and -25.4% (inactive) in assay [6] (at 0.5 µM, stronger effect = higher value); -22.2% and -24.5% in assay [6] (measured here: combination with BGB IC20, at 0.005 µM); 11.9% and -5.77% in [6] (measured here: combination with BGB IC40, at 0.005 µM); 1.93% and -7.94% in assay [6] (setting [17]); -11.7% and -31.6% in [6] (measured here: combination with cisplatin, at 0.5 µM, stronger effect = higher value); -6.26% and -18.6% in assay [6] (measured here: combination with cisplatin, at 5 µM, stronger effect = higher value). The inhibition in assay [7] (BGB combo, at 5 µM) is -4.41% and 16.2%; in [7] (at 0.5 µM) it was 3.94% (inactive) and 4.3% (inactive); in assay [7] (cisplatin combo, at 5 µM), -15% and -2.27%; in assay [7] (setting [18]) it was -7.56% and 11.7%; in [7] (setting [19]), 7.18% and 9.4%; in assay [7] (single agent, at 5 µM) it was 11.6% and -22.5%. In addition, the inhibition was -19% (inactive) and -13.7% (inactive) in assay [8] (at 0.5 µM); -21.7% and -0.433% in [8] (setting [17]); -30.2% and 15.7% in assay [8] (setting [20]); -1.32% and 14.5% in assay [8] (measured here: combination with cisplatin, at 5 µM); -2.77% (inactive) and -11% (inactive) in assay [9] (at 0.5 µM); -12.2% and -35.2% in [9] (measured here: with BGB IC20, at 0.5 µM). Also, the inhibition in assay [9] (measured here: with BGB IC20, at 5 µM) was -14.2% and -15.8%; in [9] (measured here: with cisplatin IC20, at 0.5 µM), -1.63% and -0.143%; in assay [9] (measured here: with cisplatin IC20, at 5 µM), 17.1% and -0.249%; in [9] (single agent, at 5 µM), 22.3% and -3.38%; in assay [10] (at 0.5 µM) it was -9.6% (inactive) and -19.2% (inactive); in assay [10] (measured here: BGB combination, at 0.5 µM) it was -10.5% and -16.3%. In addition, the inhibition in assay [10] (measured here: BGB combination, at 5 µM) is -0.497% and -4.71%; in assay [10] (measured here: cisplatin combination, at 0.5 µM) it was -19.6% and -33.6%; in assay [10] (measured here: cisplatin combination, at 5 µM), -0.491% and -16.4%; in [11] (at 0.5 µM), -9.05% (inactive) and -29.1% (inactive); in assay [11] (cisplatin combination, at 0.5 µM) it was -8.44% and -23.5%; in assay [11] (cisplatin combination, at 5 µM), -55.2% and -59.3%. For the same compound, the inhibition in assay [11] (measured here: BGB IC40 combination 0.05 uM, at 0.05 µM) is 10.8% and -9.88%; in assay [11] (single agent, at 5 µM) it was -16.7% and -23%; in assay [12] (at 0.5 µM), 1.01% (inactive) and -9.08% (inactive); in assay [12] (cisplatin combo, at 5 µM), 0.823% and 3.11%; in assay [12] (measured here: BGB IC40 combination, at 0.05 µM) it was 11.9% and -0.784%; in assay [12] (setting [20]) it was -11.3% and -2.66%. The inhibition in assay [12] (single agent, at 5 µM) is -12.4% and -29.6%; in assay [13] (at 0.5 µM), -14.9% (inactive) and -26.1% (inactive); in assay [13] (setting [18]) it was -12.1% and -5.6%; in [13] (setting [19]), -16.3% and -36.4%; in assay [13] (single agent, at 0.05 µM), -17.6% and 10%; in [13] (single agent, at 5 µM) it was 0.11% and -3.86%. The log fold change Tl+ flux in the assay with F380Y/beta1 is 0.00258 (inactive); in the assay on F380Y/beta4 it was 0.0252 (inactive); in the assay with R275C/beta4 it was 0.0726 (inactive); in the assay on R275C/Slo1WT/beta2, -0.00423 (inactive).
By remaining activity is commonly meant the signal under treatment as a percentage of the control signal. As for `COC(=O)C1=C(C)NC(C)=C(C(=O)OC)C1c1ccccc1[N+](=O)[O-]`, the fluorescence ratio in [2] is 0.94 (inactive). Moreover, in [14], the remaining activity is 121% (inactive).
As to `COc1c2occc2cc2ccc(=O)oc12`, the inclusion score in [1] was 2. In addition, the fluorescence ratio in assay [2] is 0.98 (inactive). For the same compound, the result in [3], in [4], in [15], in [5] and in assay [16] was inactive. For the same compound, the log fold change Tl+ flux was 0.0099 (inactive) in the assay on F380Y/beta1, 0.0241 (inactive) in the assay on F380Y/beta4, 0.0801 (inactive) in the assay on R275C/beta4 and 0.00849 (inactive) in the assay on R275C/Slo1WT/beta2.
In [1], `CC(C(=O)O)c1cccc(C(=O)c2ccccc2)c1` (stereo not given) gave an inclusion score of 2. For the same compound, the outcome in [15] and in assay [5] was inactive. Besides, the log fold change Tl+ flux in the assay on F380Y/beta1 is -0.011 (inactive); with F380Y/beta4 it was 0.0138 (inactive); with R275C/beta4, 0.00182 (inactive); with R275C/Slo1WT/beta2 it was -0.0223 (inactive).
In turn, `CC(C)OC(=O)C(C)(C)Oc1ccc(C(=O)c2ccc(Cl)cc2)cc1` yielded an inclusion score in [1] of 0. The outcome in [4], in assay [15] and in [16] was inactive. Also, the log fold change Tl+ flux in the assay with F380Y/beta1 is -0.0557 (inactive); in the assay on F380Y/beta4, 0.00294 (inactive); with R275C/beta4, 0.00518 (inactive); in the assay with R275C/Slo1WT/beta2, 0.0641 (inactive).
Usually AC50 stands for the concentration giving half of the maximal activity seen. `CN(C)C(=O)C(CCN1CCC(O)(c2ccc(Cl)cc2)CC1)(c1ccccc1)c1ccccc1`: the fluorescence ratio in [2] is 1.06 (inactive). For the same compound, in assay [14], the remaining activity was 118% (inactive). For the same compound, the compound was called inactive in assay [3], in assay [15] and in assay [16]. Besides, the AC50 in assay [4] is 20.9 µM (active). Further, the log fold change Tl+ flux is 0.203 (active) in the assay with F380Y/beta1, 0.119 (active) in the assay on F380Y/beta4, -0.104 (inactive) in the assay with R275C/beta4 and 0.0159 (inactive) with R275C/Slo1WT/beta2.
`N=c1nc(N2CCCCC2)cc(N)n1O` showed an inclusion score in assay [1] of 1. Further, the fluorescence ratio in assay [2] was 0.1 (active). Moreover, in assay [14], the remaining activity was 109% (inactive). Moreover, the call in [3], in [4], in assay [15] and in assay [5] was inactive. In addition, the log fold change Tl+ flux in the assay on F380Y/beta1 is 0.0169 (inactive); in the assay with F380Y/beta4, -0.0416 (inactive); with R275C/beta4 it was 0.0196 (inactive); in the assay on R275C/Slo1WT/beta2, 0.0414 (inactive).
In [1], `O=C1CN(/N=C/c2ccc([N+](=O)[O-])o2)C(=O)N1` gave an inclusion score of 2.
As for `NC(=O)c1cccnc1`, the fluorescence ratio in assay [2] was 1.01 (inactive). Further, the call in assay [4], in assay [15], in assay [5] and in assay [16] was inactive. The log fold change Tl+ flux in the assay on F380Y/beta1 was -0.0163 (inactive); in the assay with F380Y/beta4, 0.00589 (inactive); in the assay with R275C/beta4, 0.0149 (inactive); in the assay with R275C/Slo1WT/beta2, 0.0115 (inactive).
As for `Cc1ccc(-n2nc(C(C)(C)C)cc2NC(=O)Nc2ccc(OCCN3CCOCC3)c3ccccc23)cc1`, the half-maximal activity concentration (AC50) in assay [3] is 13.2 µM (active). Moreover, the compound was called inactive in [4], in assay [15], in assay [5] and in assay [16].
